Test results as given in ChEMBL document CHEMBL4513146, “CO-ADD screening of Karazin Kharkiv National University (Ukraine) compounds”.
Results with a measured potency or affinity are listed apart.

These molecules were tested on Klebsiella pneumoniae. Details: Concentration 32 ug.mL-1;; ASSAY_TEST Inhibition of Bacterial Growth; detection method Absorption (OD600); MEDIA CAMHB; plate type 384well; NBS; CORNING #3640; time 18 hr.

SMILES	Inhibition [%]
Cc1cc2nn(CC(=O)Nc3cc(F)ccc3F)c(=O)n2c(Nc2ccc(C)c(F)c2)n1	8.03
O=C(CSc1nnc2c(=O)n(-c3ccccc3)ccn12)N1CCN(c2ccc(F)cc2)CC1	13.33
Cc1ccc(-n2ccn3c(SCC(=O)Nc4ccc5c(c4)OCCO5)nnc3c2=O)cc1C	9.68
CCCNC(=O)Cn1nc2nc(Nc3ccc(F)cc3)ccn2c1=O	-2.03
Cc1ccccc1Nc1cc(C)n2c(=O)n(CCc3ccccc3)nc2n1	8.17
COc1ccc(NC(=O)Cn2nc3c(Oc4cccc(F)c4)nccn3c2=O)cc1	-11.98
CCOc1ccc(-c2nc(CSc3nc4ccccc4n4c(C)nnc34)c(C)o2)cc1	11.43
Cc1ccc(-c2cc3c4nn(CC(=O)Nc5cc(Cl)ccc5C)c(=O)n4ccn3n2)cc1C	6
O=C(CSc1nnc2c(=O)n(-c3ccccc3)ccn12)Nc1ccccc1F	7.24
Cc1ccccc1N1CCN(c2nccn3c(=O)n(CC(=O)NCc4cc(F)cc(F)c4)nc23)CC1	4.01
COc1ccc(-c2cc3c4nnc(SCC(=O)NCc5ccccc5Cl)n4ccn3n2)cc1	6.77
O=S(=O)(c1cccn2cnnc12)N(Cc1ccc(F)cc1)c1ccc(F)cc1	4.83
Cc1nnc2c(=O)n(CC(=O)Nc3ccc(F)cc3F)c3ccccc3n12	12.43
CC(C)CCn1c(=O)c2sccc2n2c(=O)n(CC(=O)N(C)c3ccccc3)nc12	0.74
CCc1nnc2c(SCC(=O)Nc3ccc(Br)cc3)nc3ccccc3n12	-1.42
Cc1ccc2c(c1)N(C(=O)Cn1nc3ccc(Sc4ccccc4)nn3c1=O)CCO2	4.6
COc1cccc(CNC(=O)CSc2nnc3c(=O)n(-c4ccc(F)cc4)ccn23)c1OC	1.04
CCOc1ccc(N(Cc2cccc(F)c2)S(=O)(=O)c2ccc3nncn3c2)cc1	6.73
CC(C)Sc1ccc2nn(CC(=O)Nc3ccc(Cl)cc3F)c(=O)n2n1	7.97
COc1ccc(NC(=O)Cn2nc3ccc(-c4ccc(C)c(C)c4)nn3c2=O)cc1OC	6.13
COC(=O)c1ccc(NC(=O)Cn2nc3c(N4CCOCC4)nccn3c2=O)cc1	12.49
O=c1n(Cc2ccc3c(c2)OCO3)nc2c(S(=O)(=O)N3CCCC3)cccn12	5.42
CCc1nnc2c(SCC(=O)Nc3ccc(Cl)cc3)nc3ccccc3n12	3.4
O=C(CCc1nnc2c3cc(-c4ccc(F)cc4)nn3ccn12)N1CCC(Cc2ccccc2)CC1	4.22
CCC(C)NC(=O)Cn1nc2n(CCC(C)C)c(=O)c3sccc3n2c1=O (stereo not given)	0.17

What follows are molecules tested on Candida albicans. Details: Concentration 32 ug.mL-1; ASSAY_TEST Inhibition of Fungal Growth; detection method Absorption (OD530).

SMILES	Inhibition [%]
Cc1cc2nn(CC(=O)Nc3ccc(F)cc3Cl)c(=O)n2c(Nc2ccccc2C)n1	30.65
O=C(Cn1nc2c(Oc3ccccc3)nccn2c1=O)Nc1ccc2c(c1)OCCO2	0.75
O=C(Cn1nc2c3sc(N4CCCC4)nc3ncn2c1=O)Nc1ccc(F)c(Cl)c1	4.41
CCCCN(CC)c1ccc2nnc(CCc3nc(-c4ccc(Br)cc4)no3)n2n1	6.33
O=C(Cn1nc2c(Oc3ccccc3)nccn2c1=O)Nc1cc(F)ccc1F	-0.69
COc1ccc(NC(=O)Cn2nc3c(N4CCOCC4)nccn3c2=O)c(OC)c1	0.63
CC(C)CCn1c(=O)c2sccc2n2c(=O)n(Cc3c(F)cccc3Cl)nc12	9.98
O=C(Cn1nc2c3sc(N4CCCC4)nc3ncn2c1=O)Nc1ccccc1Cl	4.36
N#CCSc1nnc2c(=O)n(-c3ccc(Br)cc3)ccn12	1.63
Cc1cccc(NC(=O)Cn2nc3c4cc(-c5ccc(Cl)cc5)nn4ccn3c2=O)c1C	0.51
C=Cc1ccc(CN(c2ccc(CC)cc2)S(=O)(=O)c2cccn3c(C)nnc23)cc1	4.32
CCc1nnc2c(S(=O)(=O)N(Cc3cccc(OC)c3)c3ccccc3)cccn12	4.76
CC(C)NC(=O)CSc1nnc2c(=O)n(Cc3ccc(F)cc3)ccn12	2.95
COc1cccc(-n2ccn3c(SCC(=O)NCc4ccc(C)cc4)nnc3c2=O)c1	2
O=c1c2sccc2n2c(=O)n(Cc3ccc(F)cc3)nc2n1Cc1cccs1	43.23
Cc1cc2nn(CC(=O)Nc3cc(F)ccc3F)c(=O)n2c(Nc2ccc(C)c(F)c2)n1	1.75
O=C(CSc1nnc2c(=O)n(-c3ccccc3)ccn12)N1CCN(c2ccc(F)cc2)CC1	-0.45
Cc1ccc(-n2ccn3c(SCC(=O)Nc4ccc5c(c4)OCCO5)nnc3c2=O)cc1C	0.14
CCCNC(=O)Cn1nc2nc(Nc3ccc(F)cc3)ccn2c1=O	-0.03
Cc1ccccc1Nc1cc(C)n2c(=O)n(CCc3ccccc3)nc2n1	2.84

SMILES	Inhibition [%]
COc1ccc(NC(=O)Cn2nc3c(Oc4cccc(F)c4)nccn3c2=O)cc1	4.65
CCOc1ccc(-c2nc(CSc3nc4ccccc4n4c(C)nnc34)c(C)o2)cc1	1.94
Cc1ccc(-c2cc3c4nn(CC(=O)Nc5cc(Cl)ccc5C)c(=O)n4ccn3n2)cc1C	4.85
O=C(CSc1nnc2c(=O)n(-c3ccccc3)ccn12)Nc1ccccc1F	-0.73
Cc1ccccc1N1CCN(c2nccn3c(=O)n(CC(=O)NCc4cc(F)cc(F)c4)nc23)CC1	0.32
COc1ccc(-c2cc3c4nnc(SCC(=O)NCc5ccccc5Cl)n4ccn3n2)cc1	1.79
O=S(=O)(c1cccn2cnnc12)N(Cc1ccc(F)cc1)c1ccc(F)cc1	2.44
Cc1nnc2c(=O)n(CC(=O)Nc3ccc(F)cc3F)c3ccccc3n12	-0.68
CC(C)CCn1c(=O)c2sccc2n2c(=O)n(CC(=O)N(C)c3ccccc3)nc12	-2.64
CCc1nnc2c(SCC(=O)Nc3ccc(Br)cc3)nc3ccccc3n12	31.58
Cc1ccc2c(c1)N(C(=O)Cn1nc3ccc(Sc4ccccc4)nn3c1=O)CCO2	-1.78
COc1cccc(CNC(=O)CSc2nnc3c(=O)n(-c4ccc(F)cc4)ccn23)c1OC	2.96
CCOc1ccc(N(Cc2cccc(F)c2)S(=O)(=O)c2ccc3nncn3c2)cc1	1.76
CC(C)Sc1ccc2nn(CC(=O)Nc3ccc(Cl)cc3F)c(=O)n2n1	16.98
COc1ccc(NC(=O)Cn2nc3ccc(-c4ccc(C)c(C)c4)nn3c2=O)cc1OC	32.8
COC(=O)c1ccc(NC(=O)Cn2nc3c(N4CCOCC4)nccn3c2=O)cc1	2.39
O=c1n(Cc2ccc3c(c2)OCO3)nc2c(S(=O)(=O)N3CCCC3)cccn12	0.37
CCc1nnc2c(SCC(=O)Nc3ccc(Cl)cc3)nc3ccccc3n12	9.64
O=C(CCc1nnc2c3cc(-c4ccc(F)cc4)nn3ccn12)N1CCC(Cc2ccccc2)CC1	-1.12
CCC(C)NC(=O)Cn1nc2n(CCC(C)C)c(=O)c3sccc3n2c1=O (stereo not given)	-2.39
